Results on eight molecules are retold here after PubChem BioAssay (NCATS).

Records with an inconclusive call do not appear. The source made the active and inactive calls. Unless noted, the call rests on the fitted dose curve; in most records, active means well fitted curve in the direction sought with a large enough effect; inconclusive means small, poorly fitted or top-dose-only effect, or another doubt; inactive means no such curve, though single readings can be large; an effect the other way counts as inactive or inconclusive.

A short description of assay [1]: qHTS profiling of the MIPE4 collection as inhibitors of Plasmodium falciparum (3D7) proliferation (AID 743344; call rule not given here;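 further: scaled between DMSO vehicle wells and 0.29 µM artemisinin as full inhibition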). The following applies: P. falciparum 3D7 in erythrocytes, SYBR Green DNA fluorescence, 72 h; at 28.5 µM unless noted. The method, boiled down:
(§1)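 Erythrocytes infected with P. falciparum (0.3% parasitemia, 2.5% hematocrit) incubated with compounds 72 h at 37 C, 5% CO2. Lysis with saponin/Triton buffer containing SYBR Green I, overnight at room temperature in the dark; DNA fluorescence (485/535 nm) normalised to 0.29 uM artemisinin and DMSO.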
Background: qHTS replaces the single test concentration by a dilution series.

Assay [2] can be described thus: qHTS profiling of the MIPE4 collection as inhibitors of Plasmodium falciparum (DD2) proliferation (Rep 2) (AID 743346; call rule not given here). The following applies: P. falciparum Dd2 in erythrocytes, SYBR Green DNA, 72 h; at 28.5 µM unless noted. The procedure, abridged: as §1
A short description of assay [3]: qHTS profiling of the MIPE4 collection as inhibitors of Plasmodium falciparum (HB3) proliferation (AID 743347; call rule not given here;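 further: plate controls were DMSO vehicle wells for no effect and artemisinin wells for full effect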). The following applies: P. falciparum HB3 in erythrocytes, SYBR Green DNA, 72 h; at 28.5 µM unless noted. The method, boiled down:
as §1

A short description of assay [4]: High-throughput drug toxicity screening in the BPDCN cell line Gen2.2 (AID 1224824; call rule not given here). Conditions: Gen2.2 BPDCN cells; at 45.8 µM (top of the series) unless noted. The procedure, abridged:
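Seed 500 exponentially growing Gen2.2 cells/well; add compounds by pin tool; incubate 48 h, 37 °C, 5% CO2; add CellTiter-Glo, 15 min RT; read luminescence. % activity vs DMSO (100%) and bortezomib (0%).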

Assay [5] can be described thus: High-throughput drug toxicity screening in the BPDCN cell line Cal-1 (AID 1224825; call rule not given here). The following applies: Cal-1 BPDCN cell viability, qHTS; at 45.8 µM (top of the series) unless noted. The method, boiled down:
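Cal-1 cells, 500 per well in phenol-red-free RPMI with 10% FBS, exposed to compounds for 48 hours at 37C, 5% CO2. Viability read by CellTiter-Glo luminescence; percent activity normalized to DMSO (100%) and 9.2 uM bortezomib final (0%).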

Assay [6] is described as follows: qHTS assay for measurement of the activity of small molecule inhibitors on Zika virus induced Caspase-3 activity in human iPSC derived neural progenitor cells (hNPCs) (AID 1224857). Further: % of control where 0% means no effect; nearly all actives have a fitted effect of over 65% in size. The method, boiled down:
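Caspase-3/7 induction by a 6-hour ZIKV infection was quantified with a luminescent Caspase-Glo 3/7 reagent incubated 30 minutes at room temperature. Compounds were preincubated with hNPCs for 1 hour; inhibition was calculated against uninfected and infected control wells.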

Assay [7] in a line: qHTS assay for measurement of the activity of small molecule inhibitors on Zika virus induced Caspase-3 activity in human astrocytoma cells (AID 1224859).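 Further: plate controls were ZIKV-infected untreated cells for no effect and uninfected cells for full effect.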 The procedure, abridged: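 In SNB-19 cells plated at 250 cells/well and grown 16-20 h, compounds were applied 1 h before ZIKV (2 FFU/cell). Six hours later caspase-3/7 luminescence was recorded.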
Assay [8] in a line: qHTS Screen of the MIPE 4.0 Collection Against Ewings Sarcoma (RDES) (AID 1259252). Further: nearly all actives have a fitted effect of over 35% in size. Further: potency means the concentration at half of the fitted maximal effect. The method, boiled down: (§2)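 Viability screen: 48 h incubation at 37C, 95% humidity, 5% CO2 with serially titrated compound, followed by CellTiter-Glo readout.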
Assay [9] is described as follows: Identifying Small Molecule Inhibitors of Pancreatic Cancer Stem Cells (SN12C, Adherent) (AID 1259358).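 Further: cell survival measured after 48 h of compound exposure.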 Further: potency means the concentration at half of the fitted maximal effect. The method, boiled down: (§3)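 Monolayer and spheroid cultures are compared. Spheroids form over 14 days in stem cell medium on hydrogel-coated low-attachment plates, then are exposed to compound for 48 h before CellTiter-Glo luminescence.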
Assay [10] is described as follows: Identifying Small Molecule Inhibitors of Pancreatic Cancer Stem Cells (SN12C, Spheroid) (AID 1259360). Further: potency means the concentration at half of the fitted maximal effect.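 On viability (% of control): 100% = DMSO-treated cells and 0% = wells without cells.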 Conditions: Potency: SN12C spheroid viability. The procedure, abridged:
(§4)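 After a 4 h attachment period, compounds were pinned into wells and cultures held 48 h under standard incubator conditions. Viability was then measured as CellTiter-Glo luminescence following 10 min at room temperature.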

The nature of assay [11]: Identifying Small Molecule Inhibitors of Pancreatic Cancer Stem Cells (Panc1, Adherent) (AID 1259362). Further: potency means the concentration at half of the fitted maximal effect.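 On viability, % of control: compound exposure lasted 48 h before the viability read; plate controls were DMSO-treated cells for no effect and cell-free media wells for full effect.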 Conditions: Potency: viability. The procedure, abridged:
as §4

Assay [12] in a line: qHTS profiling for inhibitors of Plasmodium falciparum (HB3) proliferation (AID 743324).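 Further: 100% = DMSO vehicle wells and 0% = artemisinin-treated control wells.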 The following applies: Plasmodium falciparum HB3 blood-stage proliferation; at 28.7 µM (top of the series) unless noted. The method, boiled down:
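P. falciparum HB3 grown in erythrocytes (0.3% parasitemia, 2.5% hematocrit final) with compound for 72 h at 37 C, 5% CO2. Parasite DNA detected by SYBR Green after saponin/triton lysis overnight; normalized to 0.29 uM artemisinin and DMSO.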

The nature of assay [13]: qHTS profiling of the MIPE4 collection as inhibitors of Plasmodium falciparum (DD2) proliferation (AID 743345; call rule not given here). Conditions: P. falciparum Dd2 in erythrocytes, SYBR Green DNA, 72 h; at 28.5 µM unless noted. The method, boiled down:
as §1

A short description of assay [14]: Identifying Small Molecule Inhibitors of Pancreatic Cancer Stem Cells (A2780, Spheroid) (AID 1259357).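 Further: compound exposure lasted 48 h before the ATP luminescence read; 100% = DMSO treated cells and 0% = wells without cells.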 Conditions: Potency: A2780 spheroid viability. The method, boiled down:
as §4

Assay [15] can be described thus: Identifying Small Molecule Inhibitors of Pancreatic Cancer Stem Cells (Panc1, Spheroid) (AID 1259359).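 Further: potency means the concentration at half of the fitted maximal effect; compound exposure lasted 48 h before reading.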 The method, boiled down: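 Luminescent ATP readout (CellTiter-Glo) quantifies surviving cells after a 48 h drug incubation. Normalization uses DMSO wells as no inhibition and media-only wells as full inhibition; bortezomib served as positive control.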
The nature of assay [16]: Identifying Small Molecule Inhibitors of Pancreatic Cancer Stem Cells (A278, Adherent) (AID 1259361).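 Further: viability read after 48 h compound exposure; nearly all actives have a fitted effect of over 35% in size.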 The method, boiled down:
as §3

Assay [17] in a line: qHTS Screen of the MIPE 4.0 Collection Against Ewings Sarcoma (TC32) (AID 1259256).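 Further: 100% = DMSO-treated cells and 0% = medium-only wells without cells; nearly all actives have a fitted effect of over 45% in size.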 The procedure, abridged:
as §2

With `O=C(O)c1ccc(O)c2ncc(N3CCOCC3)cc12`, the parasite growth, % of DMSO control in assay [1] came to 15.1%. For the same molecule, in assay [2], the parasite growth, % of control (lower = inhibition) worked out at 16.8%. Also, in assay [3], the growth, % of control was found to be 11%. Further, in [4], the cell viability, % of control (lower = more cytotoxic) came out at 110%. Moreover, in assay [5], the viability (% of control) is 100%. Besides, the Potency result in assay [6], in [7], in assay [9], in assay [10] and in assay [11] was “inactive” each time. The Potency in assay [8] is 26.4 µM (active).

Take `CC1=C[C@@H]2[C@@H]([C@@H](O)C[C@@]3(C)[C@H]2C[C@@H](C)[C@]3(O)C(=O)CO)[C@@]2(C)Cc3cnn(-c4ccccc4)c3C=C12`: in assay [12], the remaining proliferation (% of control), lower = more inhibition is 0.0764%. This molecule returned a parasite growth, % of DMSO control in assay [1] of 33.4%. For the same molecule, in assay [13], the parasite growth remaining, % of DMSO control (lower = more inhibition) was determined as 8.93%. In [2], this molecule yielded a parasite growth, % of control (lower = inhibition) of 46.9%. The same molecule returned a growth, % of control in assay [3] of 11.6%. Also, the cell viability, % of control (lower = more cytotoxic) in [4] was found to be 24.4%. In addition, in assay [5], the viability (% of control) worked out at 32.5%. Also, the Potency entry in [6], in assay [7] and in assay [14] was “inactive” in each case. Further, the Potency in [8] is 23.5 µM (active); in [15], 20.9 µM (active); in assay [10] it was 26.4 µM (active). The IC50 (viability decrease) in assay [16] was 20.9 µM (active).

`CCCCc1ccc(NS(=O)(=O)c2ccc(C)c(C(=O)N3CCN(c4cccc(C)c4C)CC3)c2)cc1`: in assay [12], the remaining proliferation (% of control), lower = more inhibition was 92.7%. The molecule also gave a parasite growth, % of DMSO control in assay [1] of 232%. Besides, in assay [13], the parasite growth remaining, % of DMSO control (lower = more inhibition) is 99.3%. In addition, in [2], the parasite growth, % of control (lower = inhibition) is 59.2%. Further, the growth, % of control in [3] was 257%. Besides, the cell viability, % of control (lower = more cytotoxic) in assay [4] is 425%. This molecule also came in with a viability (% of control) in assay [5] of 99.3%. The Potency entry in assay [6], in assay [7], in [8] and in assay [9] was “inactive” in each case.

`Cc1cccc(Nc2nc(N[C@@H]3CCCC[C@H]3N)ncc2C(N)=O)c1` displayed a remaining proliferation (% of control), lower = more inhibition in [12] of 0.632%. In [1], this molecule registered a parasite growth, % of DMSO control of 5.2%. The molecule further registered a parasite growth remaining, % of DMSO control (lower = more inhibition) in [13] of 10.2%. The same molecule had a parasite growth, % of control (lower = inhibition) in assay [2] of 7.28%. For the same molecule, the growth, % of control in [3] was 2.45%. For the same molecule, in [4], the cell viability, % of control (lower = more cytotoxic) was found to be 2.09%. Further, the viability (% of control) in [5] is 2.41%. The Potency result in assay [6], in assay [7], in assay [14] and in assay [10] was “inactive” throughout. Moreover, the results for the Potency in assay [8], in assay [9] and in assay [11] were 16.6 µM (active), 18.7 µM (active) and 26.4 µM (active), respectively.

In [12], `COC(=O)Nc1ccc(-c2nc(N3CCOCC3)c3cnn(C4CCN(C(=O)OC)CC4)c3n2)cc1` displayed a remaining proliferation (% of control), lower = more inhibition of 0.698%. Moreover, in assay [1], the parasite growth, % of DMSO control was found to be 11.1%. This molecule also showed a parasite growth remaining, % of DMSO control (lower = more inhibition) in [13] of 14.3%. The parasite growth, % of control (lower = inhibition) in assay [2] was found to be 27.4%. Moreover, the growth, % of control in assay [3] turned out to be 7.52%. Also, in assay [4], the cell viability, % of control (lower = more cytotoxic) was found to be 8.32%. Moreover, the viability (% of control) in [5] stood at 4.85%. The Potency result in assay [6], in [7] and in assay [11] was “inactive” throughout. Further, the Potency in assay [8] was 0.0372 µM (active); in assay [9], 0.264 µM (active); in assay [10] it was 1.05 µM (active).

`Cc1ccc(C(=O)N(CCCN)[C@@H](c2oc3cc(Cl)ccc3c(=O)c2Cc2ccccc2)C(C)C)cc1` displayed a parasite growth, % of DMSO control in assay [1] of 4.68%. For the same molecule, the parasite growth remaining, % of DMSO control (lower = more inhibition) in assay [13] is 8.7%. In [2], this molecule returned a parasite growth, % of control (lower = inhibition) of 8.99%. In [3], the growth, % of control was determined as 5.08%. Besides, the cell viability, % of control (lower = more cytotoxic) in assay [4] was 8.98%. Further, the viability (% of control) in assay [5] worked out at 3.72%. Moreover, the Potency entry in [6], in assay [7], in assay [8] and in [17] was “inactive” each time.

Take `CCC(=O)OCC(=O)[C@@]1(OC(=O)CC)[C@@H](C)C[C@@H]2[C@H]3CCC4=CC(=O)C=C[C@]4(C)[C@@]3(F)[C@@H](O)C[C@@]21C`: in assay [1], the parasite growth, % of DMSO control is 12%. The same molecule gave a parasite growth remaining, % of DMSO control (lower = more inhibition) in [13] of 64.4%. Moreover, in assay [2], the parasite growth, % of control (lower = inhibition) turned out to be 39.1%. Also, the growth, % of control in assay [3] amounted to 48.2%. In addition, in assay [4], the cell viability, % of control (lower = more cytotoxic) was found to be 17.4%. This molecule also yielded a viability (% of control) in [5] of 15%. Further, the Potency result in assay [6], in assay [7] and in assay [8] was “inactive” in each case.

In the case of `CC(C)(C)c1[nH]cnc1C=c1[nH]c(=O)c(=Cc2ccccc2)[nH]c1=O`, the parasite growth, % of DMSO control in assay [1] is 20.3% [at 57.5 µM]. This molecule had a parasite growth, % of control (lower = inhibition) in [2] of 23.1% [at 57.5 µM]. The growth, % of control in [3] came out at 7.41% [at 57.5 µM]. In assay [4], the cell viability, % of control (lower = more cytotoxic) worked out at 15.7% [at 92.2 µM]. The molecule further returned a viability (% of control) in assay [5] of 5.98% [at 92.2 µM]. Moreover, the Potency entry in assay [6], in [7], in assay [8] and in [17] was “inactive” throughout. Further, the Potency in assay [15] was 0.0019 µM (active); in assay [10], 14.8 µM (active); in assay [11], 0.0187 µM (active). In assay [16], the IC50 (viability decrease) is 0.0166 µM (active).
